Calls of active or inactive are those of the source. How the source made its calls: active means hit-call score of the fitted dose curve at least 0.9, where 1 is the maximum; inconclusive means response in the unintended direction; inactive means score below 0.9.
These compounds were tested against Estrogen receptor (Homo sapiens) (UniProt P03372) (assay: OT_ER_ERaERa_1440: Odyssey Thera (OT) 24-hour HEK293T Protein-Complementation Assay for Estrogen Receptor-alpha/-alpha Homodimer (AID 2283349);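 further: hits raise fluorescence above DMSO for agonists and antagonists alike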).
Chain of Estrogen receptor (Homo sapiens) (P03372 whole entry, looked up, the tested form may be a part): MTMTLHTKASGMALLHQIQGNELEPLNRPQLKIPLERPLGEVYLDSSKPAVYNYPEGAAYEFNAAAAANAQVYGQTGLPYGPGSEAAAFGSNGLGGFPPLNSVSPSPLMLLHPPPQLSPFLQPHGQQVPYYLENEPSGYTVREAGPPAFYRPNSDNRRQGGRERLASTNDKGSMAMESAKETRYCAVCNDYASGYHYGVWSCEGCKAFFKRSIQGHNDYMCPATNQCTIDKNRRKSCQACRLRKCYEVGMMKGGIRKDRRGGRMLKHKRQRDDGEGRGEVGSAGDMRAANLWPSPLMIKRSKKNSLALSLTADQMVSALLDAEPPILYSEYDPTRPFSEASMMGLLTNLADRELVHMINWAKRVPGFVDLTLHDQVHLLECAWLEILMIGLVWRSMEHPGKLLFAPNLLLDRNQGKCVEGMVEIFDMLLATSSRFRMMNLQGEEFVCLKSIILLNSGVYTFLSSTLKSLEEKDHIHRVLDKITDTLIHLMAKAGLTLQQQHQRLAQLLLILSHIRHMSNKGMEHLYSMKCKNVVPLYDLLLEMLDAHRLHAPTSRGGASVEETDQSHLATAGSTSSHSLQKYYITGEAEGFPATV
Outline: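 HEK293T cells stably expressing the human ER alpha ligand-binding domain (aa 310-547) as a homodimer PCA were dosed for 24 hours. Fluorescence intensity was read by laser scanning cytometry, and gain of signal was fitted relative to DMSO vehicle.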
In the case of `CCCCCCC(C)(C)C(=O)O`, the outcome was “inactive”. With `COc1cc([N+](=O)[O-])ccc1N` the outcome was “inactive”. For `CN(C)CCOC(c1ccccc1)c1ccccc1`, the outcome was “inactive”. In the case of `CN(Cc1cnc2nc(N)nc(N)c2n1)c1ccc(C(=O)N[C@@H](CCC(=O)O)C(=O)O)cc1`, the outcome was “inactive”. `CCc1ccccc1O` was tested, and the outcome was “inactive”. `CCCCc1ccc2ccccc2c1S(=O)(=O)O` was tested, and the outcome was “inactive”. `NCc1cccc(CN)c1` was tested, and the outcome was “inactive”. With `C=CC(C)(CCC=C(C)C)OC(C)=O` (centres undefined) the outcome was “inactive”. `CCCCCCCCCCCCOC(=O)c1cc(O)c(O)c(O)c1` was tested, and the AC50 was 11.9 µM (active). For `CCCCCCc1ccc(N)cc1`, the outcome was “inactive”. For `N=C(N)c1ccc(OCCCCCOc2ccc(C(=N)N)cc2)cc1`, the outcome was “inactive”. With `CCCCCCCCCC=CCC1CC(=O)OC1=O` (centres undefined) the outcome was “inactive”. For `Cc1cc(C(=C2C=CC(=Nc3ccc(S(=O)(=O)O)cc3)C=C2)c2ccc(Nc3ccc(S(=O)(=O)O)cc3)cc2)cc(S(=O)(=O)O)c1N`, the outcome was “inactive”. For `O=C(O)c1cccc(C(=O)O)n1`, the outcome was “inactive”. For `NCCN`, the outcome was “inactive”. `NC(=NCCCCCCN=C(N)/N=C(\N)Nc1ccc(Cl)cc1)/N=C(\N)Nc1ccc(Cl)cc1` was tested, and the outcome was “inactive”. For `Cc1cc(Cc2cc(C)cc(C(C)(C)C)c2O)c(O)c(C(C)(C)C)c1`, the outcome was “inactive”. `CCCCCC(C)OC(=O)COc1ccc(Cl)c2cccnc12` (centres undefined) was tested, and the outcome was “inactive”. In the case of `CCCCc1oc2ccccc2c1C(=O)c1cc(I)c(OCCN(CC)CC)c(I)c1`, the outcome was “inactive”.

Source: PubChem BioAssay (EPA / NIEHS)
